# Assay results taken from the supplement of paper PMC12067093, “Discovery and optimisation of a covalent ligand for TRIM25 and its application to targeted protein ubiquitination” (Chemical Science, 2025).
# The full data set covers some 21,000 targets. This sample favours those with the largest changes.
# Compound: Cc1cc(ccc1-c1ccccc1)C(=O)N1CCCN(CC1)C(=O)CCl [compound 10]
# Test: probe-labelled cysteine peptide fold change vs DMSO (competition) (log2 fold change); higher = less target engagement (more negative = stronger competition)
# Details: THP-1, incubation time: 4 h
# 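Further: competitive profiling in live THP-1 cells: cysteine peptides tagged with an iodoacetamide desthiobiotin (IA-DTB) probe, intensity after compound treatment relative to DMSO-treated cells.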
# Sequence of UniProt Q92995 (Q92995 whole entry): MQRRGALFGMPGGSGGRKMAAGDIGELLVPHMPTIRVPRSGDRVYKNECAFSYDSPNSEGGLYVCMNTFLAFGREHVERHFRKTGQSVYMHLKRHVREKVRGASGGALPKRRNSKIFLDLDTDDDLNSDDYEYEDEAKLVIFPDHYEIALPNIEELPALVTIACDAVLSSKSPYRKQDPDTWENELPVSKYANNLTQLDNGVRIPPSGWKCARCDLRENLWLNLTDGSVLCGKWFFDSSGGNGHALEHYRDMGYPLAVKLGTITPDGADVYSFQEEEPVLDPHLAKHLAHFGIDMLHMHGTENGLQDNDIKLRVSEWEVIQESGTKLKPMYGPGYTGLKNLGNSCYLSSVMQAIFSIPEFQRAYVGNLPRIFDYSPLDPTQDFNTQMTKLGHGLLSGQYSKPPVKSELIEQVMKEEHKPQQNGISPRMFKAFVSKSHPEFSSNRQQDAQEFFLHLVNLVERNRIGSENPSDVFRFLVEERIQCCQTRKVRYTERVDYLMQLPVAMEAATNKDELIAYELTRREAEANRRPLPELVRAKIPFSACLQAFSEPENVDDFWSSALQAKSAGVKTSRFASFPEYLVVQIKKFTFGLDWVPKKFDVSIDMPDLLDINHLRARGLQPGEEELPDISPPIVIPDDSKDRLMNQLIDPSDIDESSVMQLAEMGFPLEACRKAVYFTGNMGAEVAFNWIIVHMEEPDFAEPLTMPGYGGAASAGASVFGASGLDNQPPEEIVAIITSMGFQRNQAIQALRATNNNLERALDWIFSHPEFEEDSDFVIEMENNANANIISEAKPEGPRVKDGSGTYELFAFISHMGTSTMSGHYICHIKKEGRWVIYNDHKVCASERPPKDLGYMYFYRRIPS
# Sequence of UniProt Q15631 (Q15631 whole entry): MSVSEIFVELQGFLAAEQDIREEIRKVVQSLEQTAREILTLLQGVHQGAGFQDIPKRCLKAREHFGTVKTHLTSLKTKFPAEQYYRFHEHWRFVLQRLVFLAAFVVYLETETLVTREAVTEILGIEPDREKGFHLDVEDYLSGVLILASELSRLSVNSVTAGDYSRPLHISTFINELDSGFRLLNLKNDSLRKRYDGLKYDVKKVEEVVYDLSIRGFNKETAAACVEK
# Sequence of UniProt Q9NXH9 (Q9NXH9 whole entry, looked up): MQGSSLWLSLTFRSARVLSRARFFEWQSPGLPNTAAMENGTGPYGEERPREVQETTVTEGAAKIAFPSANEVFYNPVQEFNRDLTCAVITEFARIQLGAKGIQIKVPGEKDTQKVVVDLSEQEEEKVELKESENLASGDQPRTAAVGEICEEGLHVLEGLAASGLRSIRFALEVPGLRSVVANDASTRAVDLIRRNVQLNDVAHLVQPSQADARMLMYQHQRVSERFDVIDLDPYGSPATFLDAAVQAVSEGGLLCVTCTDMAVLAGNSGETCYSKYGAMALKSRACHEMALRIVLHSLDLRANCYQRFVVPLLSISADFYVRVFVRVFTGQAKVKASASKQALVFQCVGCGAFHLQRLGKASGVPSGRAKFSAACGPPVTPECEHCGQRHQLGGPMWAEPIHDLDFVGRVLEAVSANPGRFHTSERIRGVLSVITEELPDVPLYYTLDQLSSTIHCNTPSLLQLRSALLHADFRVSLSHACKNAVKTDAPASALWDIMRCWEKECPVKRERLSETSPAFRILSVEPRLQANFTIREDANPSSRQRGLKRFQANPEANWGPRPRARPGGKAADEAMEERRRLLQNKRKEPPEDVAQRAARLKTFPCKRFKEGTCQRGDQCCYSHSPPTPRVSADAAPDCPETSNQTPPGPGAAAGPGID
# Sequence of UniProt O60636 (O60636 whole entry): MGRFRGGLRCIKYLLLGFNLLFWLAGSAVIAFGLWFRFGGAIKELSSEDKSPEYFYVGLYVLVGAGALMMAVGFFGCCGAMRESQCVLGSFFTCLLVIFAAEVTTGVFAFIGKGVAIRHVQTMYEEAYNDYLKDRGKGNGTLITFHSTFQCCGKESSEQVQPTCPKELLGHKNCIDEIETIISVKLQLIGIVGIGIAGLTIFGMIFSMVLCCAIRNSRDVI
# Sequence of UniProt Q8IWV7 (Q8IWV7 whole entry, looked up): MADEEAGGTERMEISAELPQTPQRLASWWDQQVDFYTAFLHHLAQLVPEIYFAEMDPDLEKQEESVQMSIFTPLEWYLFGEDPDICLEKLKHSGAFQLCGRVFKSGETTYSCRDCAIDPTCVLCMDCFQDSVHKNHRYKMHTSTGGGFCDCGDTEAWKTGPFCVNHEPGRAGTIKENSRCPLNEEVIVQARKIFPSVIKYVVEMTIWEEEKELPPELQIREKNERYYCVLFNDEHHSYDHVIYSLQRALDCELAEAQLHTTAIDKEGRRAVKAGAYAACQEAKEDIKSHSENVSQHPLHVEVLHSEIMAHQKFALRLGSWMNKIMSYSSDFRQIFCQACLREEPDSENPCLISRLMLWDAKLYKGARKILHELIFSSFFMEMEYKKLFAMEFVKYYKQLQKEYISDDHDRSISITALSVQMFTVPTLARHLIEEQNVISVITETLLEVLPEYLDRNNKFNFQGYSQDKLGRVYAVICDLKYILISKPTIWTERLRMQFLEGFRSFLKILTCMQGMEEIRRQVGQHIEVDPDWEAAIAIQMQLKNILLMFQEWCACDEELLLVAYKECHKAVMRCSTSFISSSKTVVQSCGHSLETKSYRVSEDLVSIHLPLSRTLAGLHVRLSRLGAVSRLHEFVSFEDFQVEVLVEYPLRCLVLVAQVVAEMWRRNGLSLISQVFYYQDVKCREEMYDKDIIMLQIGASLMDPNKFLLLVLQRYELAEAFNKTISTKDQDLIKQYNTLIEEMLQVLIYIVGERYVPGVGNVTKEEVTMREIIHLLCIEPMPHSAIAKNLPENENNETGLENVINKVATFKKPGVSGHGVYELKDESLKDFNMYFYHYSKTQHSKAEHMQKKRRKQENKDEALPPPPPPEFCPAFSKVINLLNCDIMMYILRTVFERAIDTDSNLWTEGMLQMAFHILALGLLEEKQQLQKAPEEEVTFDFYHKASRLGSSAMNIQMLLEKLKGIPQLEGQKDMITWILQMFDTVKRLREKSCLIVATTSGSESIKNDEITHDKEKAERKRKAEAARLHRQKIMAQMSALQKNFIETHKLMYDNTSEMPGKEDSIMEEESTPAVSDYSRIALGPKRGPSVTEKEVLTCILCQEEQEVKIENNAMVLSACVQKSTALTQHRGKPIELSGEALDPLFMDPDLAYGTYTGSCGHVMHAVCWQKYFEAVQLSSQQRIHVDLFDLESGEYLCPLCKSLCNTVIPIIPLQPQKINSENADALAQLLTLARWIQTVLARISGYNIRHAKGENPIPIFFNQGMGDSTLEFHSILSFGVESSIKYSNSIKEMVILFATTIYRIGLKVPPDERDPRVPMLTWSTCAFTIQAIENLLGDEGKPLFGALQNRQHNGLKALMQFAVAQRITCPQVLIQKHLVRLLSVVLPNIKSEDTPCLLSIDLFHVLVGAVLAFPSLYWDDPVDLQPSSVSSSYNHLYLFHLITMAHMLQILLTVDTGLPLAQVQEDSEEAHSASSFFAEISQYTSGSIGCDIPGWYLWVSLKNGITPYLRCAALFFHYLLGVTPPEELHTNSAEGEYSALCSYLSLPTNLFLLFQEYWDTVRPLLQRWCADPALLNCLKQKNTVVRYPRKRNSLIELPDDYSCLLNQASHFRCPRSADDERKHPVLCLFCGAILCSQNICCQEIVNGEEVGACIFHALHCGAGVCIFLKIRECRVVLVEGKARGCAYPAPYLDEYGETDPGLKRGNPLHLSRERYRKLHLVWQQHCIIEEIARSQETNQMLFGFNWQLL
# Sequence of UniProt Q9C0C9 (Q9C0C9 whole entry, looked up): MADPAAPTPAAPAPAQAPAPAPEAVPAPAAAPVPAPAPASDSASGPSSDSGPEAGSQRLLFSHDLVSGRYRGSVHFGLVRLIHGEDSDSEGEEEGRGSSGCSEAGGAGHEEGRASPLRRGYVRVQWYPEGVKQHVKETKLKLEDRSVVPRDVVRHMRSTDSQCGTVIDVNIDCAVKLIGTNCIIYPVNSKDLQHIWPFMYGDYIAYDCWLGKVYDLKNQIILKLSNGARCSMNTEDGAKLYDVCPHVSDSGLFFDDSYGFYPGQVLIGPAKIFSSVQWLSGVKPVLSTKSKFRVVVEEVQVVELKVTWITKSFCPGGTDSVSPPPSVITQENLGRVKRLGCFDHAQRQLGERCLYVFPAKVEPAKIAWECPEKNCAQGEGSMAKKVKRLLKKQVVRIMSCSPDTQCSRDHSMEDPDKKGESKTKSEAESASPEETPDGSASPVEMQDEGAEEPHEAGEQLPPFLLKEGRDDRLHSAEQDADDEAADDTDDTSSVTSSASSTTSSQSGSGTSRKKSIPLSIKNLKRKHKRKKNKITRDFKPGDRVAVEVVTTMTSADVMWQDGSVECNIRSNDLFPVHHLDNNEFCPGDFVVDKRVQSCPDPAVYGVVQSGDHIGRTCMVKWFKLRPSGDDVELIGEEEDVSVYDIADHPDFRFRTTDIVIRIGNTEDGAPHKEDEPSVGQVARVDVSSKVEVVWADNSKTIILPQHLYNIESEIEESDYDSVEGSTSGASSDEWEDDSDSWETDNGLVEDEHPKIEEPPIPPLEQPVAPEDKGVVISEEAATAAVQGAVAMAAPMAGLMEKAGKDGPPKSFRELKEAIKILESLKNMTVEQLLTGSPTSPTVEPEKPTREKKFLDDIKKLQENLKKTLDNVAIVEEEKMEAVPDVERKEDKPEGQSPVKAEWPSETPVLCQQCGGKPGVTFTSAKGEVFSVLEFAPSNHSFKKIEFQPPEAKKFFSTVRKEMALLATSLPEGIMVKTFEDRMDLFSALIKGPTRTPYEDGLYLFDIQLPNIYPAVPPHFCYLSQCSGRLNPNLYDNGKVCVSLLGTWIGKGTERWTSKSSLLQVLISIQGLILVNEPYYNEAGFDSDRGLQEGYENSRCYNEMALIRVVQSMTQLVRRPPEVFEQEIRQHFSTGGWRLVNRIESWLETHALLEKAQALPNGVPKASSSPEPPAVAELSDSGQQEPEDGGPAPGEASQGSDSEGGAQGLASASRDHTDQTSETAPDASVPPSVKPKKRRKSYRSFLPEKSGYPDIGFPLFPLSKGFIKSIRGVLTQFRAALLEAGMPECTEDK
Target,probe-labelled cysteine peptide fold change (10 µM),probe-labelled cysteine peptide fold change (50 µM)
VCPIP1_Q96JH7_517_NYSFPLNNLVCSYDSVK (UniProt Q96JH7),0.0884,0.1
USP40_Q9NVE5_1054_RIEICLEPLQK (UniProt Q9NVE5),0.0209,-0.0411
VPS13C_Q709C8_2289_GIEHSLIEENCGVVVESIQVTLECGLGHR (UniProt Q709C8),-0.105,-0.0661
TRIM33_Q9UPN9_276_KKEDVSESVGASGQRPVFCPVHK (UniProt Q9UPN9),-0.0301,-0.148
USP14_P54578_257_CTESEEEEVTK (UniProt P54578),-0.254,-0.167
UBN1_Q9NPG3_711_VGGVLCTEEK (UniProt Q9NPG3),-0.0763,0.0664
TSN_Q15631_225_ETAAACVEK (UniProt Q15631),-0.291,-0.282
UBE2O_Q9C0C9_375_NCAQGEGSMAK (UniProt Q9C0C9),-0.0634,-0.156
UROD_P06132_308_TVTLQGNLDPCALYASEEEIGQLVK (UniProt P06132),-0.0737,0.0622
UBR4_Q5T4S7_4890_KQQGYSTVSHFNIVHYDCHLAAVR (UniProt Q5T4S7),0.0563,-0.151
TSPAN2_O60636_164_ESSEQVQPTCPK (UniProt O60636),-0.411,-0.422
UBR1_Q8IWV7_1101_EVLTCILCQEEQEVK (UniProt Q8IWV7),-0.162,0.733
TXN2_Q99757_90+93_VVNSETPVVVDFHAQWCGPCK (UniProt Q99757),-1.92,-2.07
UBA7_P41226_68_NLVLMGVGSLTLHDPHPTCWSDLAAQFLLSEQDLER (UniProt P41226),0.0506,0.33
UBA6_A0AVT1_156_YQCVVLTEMK,0.126,0.104
TRIM59_Q8IWR1_208_SFLTALCDVGNLINQEYTPQIER<|>IFT80_Q9P2H3-3_208_SFLTALCDVGNLINQEYTPQIER (UniProt Q9P2H3+Q8IWR1),0.237,-0.00617
TRIM25_Q14258_110_ASAPSPNAQVACDHCLK (UniProt Q14258),-0.0981,-0.283
TRAP1_Q12931_527_KDTEVLFCFEQFDELTLLHLR (UniProt Q12931),0.143,0.314
USP13_Q92995_231_ENLWLNLTDGSVLCGK (UniProt Q92995),0.0774,0.113
TRMT1_Q9NXH9_621_GDQCCYSHSPPTPR (UniProt Q9NXH9),-0.0265,-0.0659
TSTA3_Q13630_116_VVSCLSTCIFPDK (UniProt Q13630),-0.0711,-1.67
USP48_Q86UV5_512+514_WLDESTPTKPIDNHACLCSHDK (UniProt Q86UV5),-0.0825,-1.16
TYSND1_Q2T9J0_17_AAEQAGCMVSASR (UniProt Q2T9J0),0.0109,0.0758
TRIM33_Q9UPN9_582_GNMNCGAFQAHQMR (UniProt Q9UPN9),-0.217,-0.598
USP34_Q70CQ2_3118_SNIRPPRPELNMCLLPTMVETSK (UniProt Q70CQ2),0.146,-0.174
TRIM28_Q13263_221+229_HEPLVLFCESCDTLTCR (UniProt Q13263),-0.0841,-0.368
UCHL3_P15374_95_QTISNACGTIGLIHAIANNK (UniProt P15374),-0.157,-1.45
UBA3_Q8TBC4_28_MAVDGGCGDTGDWEGR (UniProt Q8TBC4),-0.245,-0.0349
TTC39C_Q8N584_517_AVKDELCR (UniProt Q8N584),-0.00819,-0.291
TRIM56_Q9BRZ2_41_TLPCLHTYCQDCLAQLADGGR (UniProt Q9BRZ2),0.238,0.113
